ANO1 block – TMEM16A chloride channel inhibitors, primary screen, cell-based, HTS. Anoctamin-1 (Mus musculus), Q8BHY3. HEK293 TMEM16A/YFP iodide influx fluorescence, ionomycin. normalized B-score (activity score, 25-100; higher = stronger inhibition) at 10 µM. 310,000 compounds, 1.2% hits;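 active = ratio plate-corrected score three or more library SD toward inhibition, starting fluorescence score within five deviations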;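 note: score derived from kinetic fluorescence span divided by baseline fluorescence per well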
Target sequence (Q8BHY3 whole entry, looked up): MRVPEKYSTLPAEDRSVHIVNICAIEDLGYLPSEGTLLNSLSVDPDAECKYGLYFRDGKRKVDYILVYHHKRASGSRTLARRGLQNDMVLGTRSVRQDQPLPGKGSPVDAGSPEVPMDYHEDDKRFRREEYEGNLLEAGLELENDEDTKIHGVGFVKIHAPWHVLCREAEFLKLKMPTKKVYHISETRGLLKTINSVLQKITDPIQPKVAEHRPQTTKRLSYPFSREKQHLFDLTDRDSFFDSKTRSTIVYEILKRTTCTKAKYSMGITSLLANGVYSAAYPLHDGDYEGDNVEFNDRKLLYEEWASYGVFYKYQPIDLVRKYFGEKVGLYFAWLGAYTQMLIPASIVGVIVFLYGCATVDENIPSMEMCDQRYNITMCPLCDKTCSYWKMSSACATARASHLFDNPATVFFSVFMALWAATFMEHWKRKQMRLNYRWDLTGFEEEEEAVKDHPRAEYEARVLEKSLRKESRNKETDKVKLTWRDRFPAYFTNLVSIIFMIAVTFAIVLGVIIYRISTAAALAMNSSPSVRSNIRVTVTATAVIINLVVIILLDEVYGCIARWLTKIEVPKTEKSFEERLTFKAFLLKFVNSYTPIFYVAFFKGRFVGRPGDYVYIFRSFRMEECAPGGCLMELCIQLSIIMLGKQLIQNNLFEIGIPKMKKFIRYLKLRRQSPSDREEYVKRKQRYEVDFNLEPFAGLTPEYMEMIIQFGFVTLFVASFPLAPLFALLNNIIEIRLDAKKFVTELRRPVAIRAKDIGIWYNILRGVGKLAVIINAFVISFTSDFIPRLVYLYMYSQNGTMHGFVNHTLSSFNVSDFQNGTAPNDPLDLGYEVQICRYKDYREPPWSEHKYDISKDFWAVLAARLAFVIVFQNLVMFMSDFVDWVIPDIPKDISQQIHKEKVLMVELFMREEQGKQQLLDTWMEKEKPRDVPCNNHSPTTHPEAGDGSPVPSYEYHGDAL
CHT PAM – CHT positive allosteric modulators, primary screen, cell-based, membrane potential dye, choline EC20; 310,000 compounds, 0.49% hits; High affinity choline transporter 1 (Homo sapiens), Q9GZV3; CHT-expressing cells; stronger effect = higher value; LV-AA mutant CHT in HEK293 cells; B-score at 10 µM;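 active = initial fluorescence not abnormally high and integrated response B-score, plate-corrected, over 3 SD above library mean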
CHT block – inhibitors of human choline transporter CHT; CHT-expressing cells, membrane potential dye, choline response; stronger effect = lower value; High affinity choline transporter 1 (Homo sapiens), Q9GZV3; AID 488975, 2010; 310,000 compounds, 0.86% hits; B-score at 10 µM;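 active = B-score over 3 SD under the library average, and starting fluorescence ratio not unusually high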;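 note: choline stimulus applied at its EC90 after an EC20 pre-addition; B-score computed on integrated fluorescence ratio after choline addition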
ANO1 activ – TMEM16A chloride channel activators or potentiators, primary screen, cell-based, HTS; Anoctamin-1 (Mus musculus), Q8BHY3; HEK293 TMEM16A/YFP-H148Q/I152L, iodide quench fluorescence; stronger effect = lower value; B-score at 10 µM; 340,000 compounds, 0.3% hits; AID 623877, 2012;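 active = fluorescence-ratio B-score plate-corrected deviation score at least 3 library SD below zero, with starting fluorescence score within 5 deviations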;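 note: channel opened by trigger with iodide after compound preincubation; score built on the fluorescence ratio of max minus min over baseline; more negative score means more quench and so TMEM16A activation or potentiation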
The depositor's hits bear a star. Most compounds without a hit are left out; they make up all but 2.3% or so of the library.

COc1ccc(CN(C)S(=O)(=O)c2ccc3c(c2)OCCO3)cc1 was read as ANO1 block inactive, CHT PAM inactive, CHT block inactive and ANO1 activ inactive.
COC(=O)[C@@]12CCCCN1[C@H](c1ccc(SC3CCCCC3)cc1)[C@@H]1C(=O)N(C)C(=O)[C@@H]12 was read as ANO1 block inactive, CHT PAM inactive, CHT block inactive and ANO1 activ -7.9*.
For O=C(CN1CCN(Cc2ccc(F)cc2Cl)C1=O)NCCc1ccccc1 the results were ANO1 block inactive, CHT PAM inactive, CHT block inactive and ANO1 activ inactive.
Screening Cc1ccc(S(=O)(=O)/N=C2/NC(=O)/C(=C/c3ccccc3)S2)cc1 returned ANO1 block 100*, CHT PAM inactive, CHT block inactive and ANO1 activ inactive.
COc1ccc(/C=C/C(=O)NC(C)CCc2ccccc2)cc1OC (centres undefined) was read as ANO1 block inactive, CHT PAM inactive, CHT block inactive and ANO1 activ inactive.
`Cc1cc(C)nc(SCc2nnc(SCC(=O)Nc3ccc(Cl)c(C(F)(F)F)c3)o2)n1` gave ANO1 block 100*, CHT PAM inactive, CHT block inactive and ANO1 activ inactive.
CCCCc1cc(=O)oc2cc(OCC(=O)Nc3cccnc3)c(Cl)cc12 was read as ANO1 block inactive, CHT PAM inactive, CHT block inactive and ANO1 activ inactive.
For S=C(NCCN1CCOCC1)N/N=C/c1c2ccccc2cc2ccccc12 the results were ANO1 block inactive, CHT PAM inactive, CHT block inactive and ANO1 activ inactive.
For CCOC(=O)Cc1nn(Cc2nc(-c3ccc(C#N)cc3)cs2)c(=O)c2ccccc12 the results were ANO1 block 25*, CHT PAM inactive, CHT block inactive and ANO1 activ inactive.
`CN(C)CCNC(=O)c1csc(Nc2cccc3ccccc23)n1` gave ANO1 block inactive, CHT PAM inactive, CHT block -9.9* and ANO1 activ inactive.
`N#CC(C(=O)C12CC3CC(CC(C3)C1)C2)c1nc2ccccc2[nH]1` (centres undefined) gave ANO1 block inactive, CHT PAM inactive, CHT block inactive and ANO1 activ -9.5*.
C/C=C/C(=O)Nc1cccc(C(F)(F)F)c1 was read as ANO1 block inactive, CHT PAM inactive, CHT block inactive and ANO1 activ inactive.
Screening O=C(Nc1nc(-c2ccc(S(=O)(=O)N3CCOCC3)cc2)cs1)c1ccccc1 returned ANO1 block inactive, CHT PAM inactive, CHT block inactive and ANO1 activ inactive.
`COc1ccc(C2CCCN2CC(O)COc2ccccc2C(C)C)cc1` (centres undefined) gave ANO1 block inactive, CHT PAM 10*, CHT block inactive and ANO1 activ inactive.
`Nc1c(S(=O)(=O)c2ccccc2)c2nc3ccccc3nc2n1CCN1CCOCC1` gave ANO1 block inactive, CHT PAM inactive, CHT block inactive and ANO1 activ inactive.
O=C(NC1CCC1)C1CCC(=O)N(Cc2cccc(F)c2)C1 (centres undefined) was read as ANO1 block inactive, CHT PAM inactive, CHT block inactive and ANO1 activ -6.2*.
Screening CC(=O)OCC(=O)[C@H]1CC[C@H]2[C@@H]3CCC4=CC(=O)CC[C@]4(C)[C@H]3CC[C@]12C returned ANO1 block inactive, CHT PAM inactive, CHT block inactive and ANO1 activ -5.8*.
O=C(NCC1CCCO1)C1CCCN1C(=O)Nc1ccccc1[N+](=O)[O-] (centres undefined) was read as ANO1 block inactive, CHT PAM inactive, CHT block inactive and ANO1 activ inactive.
`O=C(NC(=S)N1CCN(c2ccc(F)cc2)CC1)C12CC3CC(CC(C3)C1)C2` gave ANO1 block inactive, CHT PAM inactive, CHT block inactive and ANO1 activ -5.4*.
For Cc1ccc(-c2csc3ncn(CC#N)c(=O)c23)cc1C the results were ANO1 block inactive, CHT PAM inactive, CHT block inactive and ANO1 activ inactive.
`CC(C)(C)c1ccc(C(=O)c2c[nH]c(C(=O)O)c2)cc1` gave ANO1 block inactive, CHT PAM inactive, CHT block inactive and ANO1 activ inactive.
For CCCN1C(=O)COc2ccc(-c3n[nH]c(=O)c4ccccc34)cc21 the results were ANO1 block inactive, CHT PAM inactive, CHT block inactive and ANO1 activ inactive.
Screening COc1cccc(/C=C2\Oc3cc(OCC(=O)N4CCCC4)ccc3C2=O)c1OC returned ANO1 block inactive, CHT PAM inactive, CHT block inactive and ANO1 activ -38*.
COc1cc(C(=O)N(C)CCOc2ccccc2)ccc1OCC(=O)Nc1cccc(C(F)(F)F)c1 was read as ANO1 block 100*, CHT PAM inactive, CHT block inactive and ANO1 activ inactive.
`COc1ccc(C(=O)/C=C/C(=O)N(CC(=O)NC2CCCCC2)CC2CCCO2)c(O)c1` (centres undefined) gave ANO1 block 100*, CHT PAM inactive, CHT block inactive and ANO1 activ -6*.
`CCCNC(=O)c1ccccc1NS(=O)(=O)c1ccc(OC)c(OC)c1` gave ANO1 block inactive, CHT PAM inactive, CHT block inactive and ANO1 activ inactive.
O=C(NC(=S)N1CCCCC1CO)c1cccs1 (centres undefined) was read as ANO1 activ inactive.
Screening CCOc1cc(N2CCOCC2)c(OCC)cc1NC(=O)Cn1cnc2c(=O)n(C)c(=O)n(C)c21 returned ANO1 block inactive, CHT PAM inactive, CHT block inactive and ANO1 activ inactive.
CC(CCC(C)C(C)(C)C)[C@@H]1CC[C@H]2C3C[C@H](OS(O)(=S)=S)[C@H]4C[C@H](OS(O)(=S)=S)[C@@H](OS(O)(=S)=S)C[C@]4(C)[C@H]3CC[C@]12C (some centres undefined) (tested in a mixture with another compound) was read as ANO1 activ -11*.
COc1ccc(NC(=O)NS(=O)(=O)c2ccc(C)cc2)cn1 was read as ANO1 block inactive, CHT PAM inactive, CHT block inactive and ANO1 activ -7.5*.
Screening CN(C(=O)NC1CC(=O)N(c2ccc3c(c2)OCCO3)C1)c1ccccc1 (centres undefined) returned ANO1 block inactive, CHT PAM inactive, CHT block inactive and ANO1 activ inactive.
Screening O=[N+]([O-])c1ccc(-c2nn(-c3ccccc3)cc2/C=N/n2c(-c3ccncc3)n[nH]c2=S)cc1 returned ANO1 block 25*, CHT PAM inactive, CHT block inactive and ANO1 activ inactive.
Screening COc1cc(C)c(NC(=O)COc2ccc3c(c2)OCO3)cc1C returned ANO1 block inactive, CHT PAM inactive, CHT block inactive and ANO1 activ inactive.
`CCN1C(N(C)CCc2c[nH]c3ccccc23)=N[C@@H](c2cccc(C(F)(F)F)c2)C(C(=O)OC)=C1C` gave ANO1 activ inactive.
